# Screening results (PubChem BioAssay)
# The sample as a whole holds a higher share of hits than the screen did.
# LmPK inhibitor – blocks Leishmania mexicana pyruvate kinase activity; purified LmPK, Kinase-Glo ATP luminescence, 1 h; 290,000 compounds, 0.37% hits; Q27686; Potency, µM (highest dose often 57.5 µM), most hits filed as inhibitors; AID 1721
# Target sequence (Q27686 whole entry, looked up): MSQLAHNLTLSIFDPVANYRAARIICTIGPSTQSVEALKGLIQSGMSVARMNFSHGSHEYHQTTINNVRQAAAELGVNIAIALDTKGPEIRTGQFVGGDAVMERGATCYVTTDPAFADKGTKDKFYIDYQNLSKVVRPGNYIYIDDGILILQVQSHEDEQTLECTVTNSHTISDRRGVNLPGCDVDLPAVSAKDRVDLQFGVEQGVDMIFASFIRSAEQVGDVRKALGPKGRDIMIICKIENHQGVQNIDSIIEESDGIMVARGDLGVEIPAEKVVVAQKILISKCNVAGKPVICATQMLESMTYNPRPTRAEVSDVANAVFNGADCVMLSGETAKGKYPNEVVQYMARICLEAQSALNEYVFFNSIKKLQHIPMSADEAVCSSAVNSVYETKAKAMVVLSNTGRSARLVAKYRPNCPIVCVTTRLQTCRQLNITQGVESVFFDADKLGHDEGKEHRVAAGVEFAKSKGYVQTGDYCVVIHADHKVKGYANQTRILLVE
#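 ATP generated from ADP (0.1 mM) and PEP (0.5 mM) by 0.1 nM LmPK over 1 h at room temperature (pH 7.2 imidazole buffer) was detected by coupled luciferase luminescence. Values were normalized to uninhibited and no-enzyme wells.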
# Tb PYK inh – blocks Trypanosoma brucei pyruvate kinase | TbPYK enzyme, Kinase-Glo Plus ATP luminescence, 45 min | Potency, µM (highest dose often 76.8 µM), usual class: inhibitors | 410,000 compounds, 0.12% hits | AID 624173; also: nearly all actives have a fitted effect of over 50% in size
#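 Quantitative HTS: titrated library compounds versus trypanosomal pyruvate kinase in TEA buffer (pH 7.2) containing KCl, MgCl2, BSA and Tween-20. Reactions were initiated with ADP, 130 uM final. Kinase-Glo Plus luminescence was read after 45 min at RT.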
# Sm TGR block – blocks Schistosoma mansoni thioredoxin glutathione reductase; Q962Y6; purified TGR, DTNB reduction, TNB absorbance 405 nm; Potency, µM (titrated, usually from 114 µM), usual class: inhibitors; 360,000 compounds, 3% hits; AID 485364; also: nearly all actives have a fitted effect of over 60% in size
#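 Kinetic colorimetric format: TGR-catalysed, NADPH-driven DTNB reduction monitored via TNB absorbance. Enzyme dispensed at 20 nM; compound exposure 15 min at room temperature before reaction start.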
# Giardia FBPA inh – Giardia lamblia aldolase inhibition; A8B2U2; Potency, µM (top dose mostly 59.6 µM), usual class: inhibitors; purified Giardia FBPA; AID 2451; 290,000 compounds, 0.71% hits; also: nearly all actives have a fitted effect of over 55% in size
#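 Giardia FBPA (40 nM reagent) was preincubated 10 min at RT with compound (up to 57.5 uM final), then substrate plus GAPDH/TPI/NAD/arsenate coupling system with diaphorase/resazurin was added; resorufin fluorescence (525/598 nm) was read after 20 min.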
# CHX counter – counter-screen hit for Shiga toxin inhibitors, cycloheximide. cell reporter, cycloheximide protein synthesis inhibition counterscreen. 300,000 compounds, 12% hits. max response, %; in the data active = max response mostly above about 13%, no sharp cut-off; inactive = mostly below about 14%; also: read at 38.3 µM for the half of the compounds with a filed dose
# Shiga inhibitor – inhibitors of Shiga toxin in Vero cells. Vero cells, Shiga toxin protein synthesis inhibition reporter. inhibition, % at 38.7 µM. 290,000 compounds, 9.2% hits. AID 2315; in the data active = inhibition mostly above about 28%, no sharp cut-off; inactive = mostly below about 43%
# Numbers stand for hits; 0 = inactive; ? = inconclusive; - = no result given; [ ] = another dose, or the depositor's remark. Unless noted, calls follow the shape of the dose curve; as a rule, active = well fitted curve in the direction sought with a large enough effect; inconclusive = small, poorly fitted or top-dose-only effect, or another doubt; inactive = no such curve, though single readings can be large; an effect the other way counts as inactive or inconclusive.
SMILES,LmPK inhibitor,Tb PYK inh,Sm TGR block,Giardia FBPA inh,CHX counter,Shiga inhibitor
Nc1c(NCCN2CCCCC2)c2ccccc2oc1=O,0,0,28µM,0,0,0
CN(C)c1ccc(/C=C/C(=O)c2cc(Cl)ccc2O)cc1,0,0,?,0,0,0
COCCn1c(C)cc(O)c(C(c2ccc(F)cc2)N2CCC(C)CC2)c1=O (configuration not stated),-,0,10µM,-,-,-
COc1ccc(N2C(=O)c3cc4ccccc4cc3C2=O)cc1,0,0,0,0,0,0
COc1ccc(-c2cnnc(N/N=C/c3ccc(O)c(O)c3)n2)cc1,0,0,0,?,30,0
O=C1OC(c2ccc3c(c2)OCO3)N(C(=O)c2ccc(Cl)c(Cl)c2)c2ccccc21 (configuration not stated),0,0,0,0,39,117
COC(=O)c1ccc(N2CCN(C)CC2)c(NC(=O)COc2ccccc2)c1,0,0,0,0,0,0
Cc1nn(-c2ccccc2)c(C)c1C(=O)Oc1ccccc1,0,0,0,0,35.5,58.5
O=C(NNC(=O)c1ccccc1F)c1cccc(S(=O)(=O)N2CCc3ccccc32)c1,-,0,-,-,-,-
CCOC(=O)c1sc(NC(=O)c2ccccc2OCC)nc1C,0,0,0,0,36,0
Cc1ccc(/C=C2\SC(N3CCCCC3)=NC2=O)cc1,0,0,0,0,42.4,72.8
COc1ccc(-c2n[nH]c(=S)n2-c2ccccc2C)cc1OC,?,?,0,0,0,0
CCOC(=O)C[C@H]1c2ccc(C(F)(F)F)cc2S(=O)(=O)N1C(C)C,-,0,-,-,-,-
O=C(Nc1cccc(-c2cnc3ccccc3n2)c1)C1CC(=O)N(c2ccccc2)C1 (configuration not stated),0,0,0,-,0,0
Cc1cc(OCc2cc(C(=O)NCc3csc(C(C)C)n3)no2)cc(C)c1Cl,0,0,0,0,20,0
CCOC(=O)/C(=C\c1ccccc1)NC(=O)c1ccccc1,0,0,0,0,19.5,0
COc1ccccc1-c1cc(C(=O)NCCc2ccccc2)no1,0,0,0,0,53.8,147.0
CCSc1nnc(-c2ccc(OC)cc2)o1,0,0,0,0,56.1,97.8
Nc1nc(-c2ccccc2)[nH]c(=O)c1N,0,0,0,?,26.3,30.2
O=C(c1cc2cc(Cl)ccc2o1)N1CCCCCC1,-,0,0,-,-,-
COc1cc(OC)c(NC(=O)c2nn(C)c3c2COc2ccccc2-3)cc1Cl,-,0,0.71µM,-,-,-
COc1ccccc1NC(=O)N1CCN(C(=O)Nc2ccccc2OC)CC1,0,0,0,0,0,0
Cn1cc(S(=O)(=O)N2CCCCC2)cc1C(=O)NCc1ccc(Cl)cc1,-,0,0,-,0,0
Cn1c(NCCO)nc2c1c(=O)n(Cc1ccccc1Cl)c(=O)n2C,-,0,0,-,-,-
COc1cccc(C(=O)Nc2cccc3cccnc23)c1OC,0,0,0,0,22.2,-
SMILES,LmPK inhibitor,Tb PYK inh,Sm TGR block,Giardia FBPA inh,CHX counter,Shiga inhibitor
CC(=O)c1c(C)nn(-c2ccccc2)c1C,0,0,0,0,0,0
CC1CCc2nc(/C(C#N)=C/c3cccnc3)sc2C1 (configuration not stated),0,0,0,0,52,145
CCc1ccc2[nH]cc(S(=O)(=O)c3ccc(C(C)C)cc3)c(=O)c2c1,-,0,0,-,-,-
CC1=NN(c2ccccc2)C(=O)/C1=C/C=C/c1ccc(N(C)C)cc1,14µM,?,0,0,0,0
Cc1cccc(N2CCN(C(=O)CCCn3ncn4c(cc5occc54)c3=O)CC2)c1C,-,0,0,-,-,-
S=C(NCCCc1ccccc1)Nc1ccccc1,0,0,0,-,20.0,0
COc1ccccc1Nc1nc(-c2sc(N)nc2C)cs1,0,0,0,0,14,0
c1ccc(-c2nc3ccccc3s2)nc1,11.2µM,0,0,0,61.1,76.0
CC1=NN(S(=O)(=O)c2ccc(Cl)cc2Cl)C(=O)c2ccccc2O1,0,0,0,0,12.5,0
Cc1ccc(CN2CCN(Cc3ccncc3)CC2CCO)o1 (configuration not stated),0,0,20µM,0,0,0
CC(C)SC1=NC(C)(C)C=C(/C=C/c2ccc(Cl)cc2Cl)N1,0,0,15.8µM,0,0,0
COc1cc2c3c(c1)c(C1=NC(=S)NC1=O)c(O)n3C(C)(C)C=C2C,0,0,0,0,21,0
CC(C)NC(=O)COc1ccc(OCc2ccccc2)cc1,0,0,0,0,20,0
CCOC(=O)c1c(-c2ccc(C)o2)csc1N,0,0,0[11.4 µM],?,0,0
O=C(NCC(c1ccc(Cl)cc1)N1CCCCC1)c1ccc(F)cc1 (configuration not stated),-,0,0,-,-,-
O=C(/C=C/c1ccco1)N1CCN(c2ccc(F)cc2)CC1,0,0,10µM,0,0,0
O=C(CCc1nc(-c2ccccc2)no1)NC1CCCCCC1,-,0,0,-,-,-
Cc1ccc(NC(=O)CCC(=O)NNC(=O)c2cccs2)cc1C,0,0,0,0,0,0
Cc1ccc2nc(NC(=O)CSc3nc4ccccc4o3)sc2c1,0,0,0,0,0,0
Cc1c(C(=O)NCCc2ccc(Cl)cc2)sc2nc3n(c(=O)c12)CCC3,0,0,0,-,0,0
Cc1csc(NC(=O)c2cc([N+](=O)[O-])cc([N+](=O)[O-])c2)n1,0,0,0,0,0,0
O=C1NCCN/C1=C\C(=O)c1ccc(Cl)cc1,0,0,0,0,54.6,67.3
O=c1ccc(-c2ccc(S(=O)(=O)Nc3cccc(Br)c3)o2)n[nH]1,0,0,50.1µM,0,0,0
c1ccc(-c2csc(-c3ccc(-c4csnn4)cc3)n2)cc1,0,0,0,0,0,0
COc1ccccc1-c1nc(CNC(=O)Nc2ccccc2)c(C)o1,-,0,0,-,-,-
SMILES,LmPK inhibitor,Tb PYK inh,Sm TGR block,Giardia FBPA inh,CHX counter,Shiga inhibitor
CCCCNC(=O)c1[nH]c2ccccc2c1Sc1ccc(C)cc1,-,0,0,-,-,-
Cc1cccc(OC(C)C(=O)Nc2nc(-c3ccncc3)cs2)c1 (configuration not stated),-,0,0,-,-,-
COc1ccccc1NC(=O)c1ccc(-c2ccc(Br)cc2)o1,0,0,0,0,0,0
Cn1ccnc1SCC(=O)Nc1cccc(C(F)(F)F)c1,0,0,0,0,0,0
COc1ccccc1C(=O)NC(=O)COC(=O)CCS(=O)(=O)c1ccc(C)cc1,-,0,0,-,-,-
CCOC(=O)c1sc(NS(=O)(=O)c2ccc(F)cc2)nc1C,0,0,0,0,0,0
